# From ChEMBL document CHEMBL2218924, “A broad activity screen in support of a chemogenomic map for kinase signalling research and drug discovery” (Biochem J, 2013)
# Experiments:
# [1] = target: G protein-coupled receptor kinase 5 (Homo sapiens) (UniProt P34947); conditions: at 1 µM
# [2] = target: G protein-coupled receptor kinase 6 (Homo sapiens) (UniProt P43250); conditions: at 1 µM
# Chain of G protein-coupled receptor kinase 6 (Homo sapiens) (P43250 whole entry, looked up): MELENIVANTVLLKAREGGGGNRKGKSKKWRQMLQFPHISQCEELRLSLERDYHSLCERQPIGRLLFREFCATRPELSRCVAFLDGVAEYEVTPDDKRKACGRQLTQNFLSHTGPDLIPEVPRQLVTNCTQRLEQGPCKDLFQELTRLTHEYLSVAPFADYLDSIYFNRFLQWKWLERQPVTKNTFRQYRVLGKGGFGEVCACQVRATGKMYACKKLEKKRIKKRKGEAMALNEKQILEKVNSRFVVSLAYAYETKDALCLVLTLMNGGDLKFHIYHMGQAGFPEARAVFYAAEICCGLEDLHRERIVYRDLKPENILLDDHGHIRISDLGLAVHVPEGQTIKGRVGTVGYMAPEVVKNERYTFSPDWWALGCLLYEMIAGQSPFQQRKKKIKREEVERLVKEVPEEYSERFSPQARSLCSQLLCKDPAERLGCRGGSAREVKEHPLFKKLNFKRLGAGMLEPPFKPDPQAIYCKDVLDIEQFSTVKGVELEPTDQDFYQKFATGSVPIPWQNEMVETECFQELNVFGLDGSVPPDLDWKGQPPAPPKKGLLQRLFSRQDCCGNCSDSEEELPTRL
# Chain of G protein-coupled receptor kinase 5 (Homo sapiens) (P34947 whole entry, looked up): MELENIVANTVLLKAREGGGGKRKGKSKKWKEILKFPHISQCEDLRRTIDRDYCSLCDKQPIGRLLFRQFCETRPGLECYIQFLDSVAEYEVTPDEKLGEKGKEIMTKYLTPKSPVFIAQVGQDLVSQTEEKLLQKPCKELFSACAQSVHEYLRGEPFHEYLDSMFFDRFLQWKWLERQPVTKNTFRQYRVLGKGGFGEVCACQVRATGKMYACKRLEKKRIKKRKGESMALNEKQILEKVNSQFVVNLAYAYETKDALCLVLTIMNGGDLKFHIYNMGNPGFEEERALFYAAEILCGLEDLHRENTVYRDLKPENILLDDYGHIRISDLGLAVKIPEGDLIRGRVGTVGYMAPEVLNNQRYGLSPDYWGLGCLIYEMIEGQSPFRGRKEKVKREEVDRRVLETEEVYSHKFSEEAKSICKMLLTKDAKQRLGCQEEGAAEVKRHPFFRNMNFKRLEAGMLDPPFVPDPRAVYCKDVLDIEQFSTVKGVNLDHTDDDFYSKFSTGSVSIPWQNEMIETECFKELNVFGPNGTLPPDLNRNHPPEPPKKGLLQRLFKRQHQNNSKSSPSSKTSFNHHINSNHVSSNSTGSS
SMILES,residual activity [1] [%],residual activity [2] [%]
CCCC(=O)Oc1ccc2[nH]c(C(=O)c3cc4ccccc4[nH]3)cc2c1,104,93
Cn1cnc2cc3c(Nc4cccc(Br)c4)ncnc3cc21,109,97
O=C1NC(=O)/C(=C/c2ccc3c(c2)OC(F)(F)O3)S1,92,93
Ic1cccc(CSc2nnc(-c3ccncc3)o2)c1,89,89
O=C(Nc1cccc(Nc2nccc(Nc3cccc(C(F)(F)F)c3)n2)c1)C1CC1,94,99
O=C1C(Cl)=C(N2C(=O)CCC2=O)C(=O)c2ccccc21,98,88
Cc1cccc(-c2[nH]c(C(C)(C)C)nc2-c2ccc3c(c2)OCO3)n1,105,103
CO[C@@H]1[C@H](N(C)C(=O)c2ccccc2)C[C@H]2O[C@]1(C)n1c3ccccc3c3c4c(c5c6ccccc6n2c5c31)C(=O)NC4,82,79
O=C(CCCc1ccc(-c2ccccc2F)cc1)Nc1ccc(O)cc1,101,101
CCC(=O)Nc1ccc2ncnc(Nc3cccc(Br)c3)c2c1,114,97
COc1cc2ncnc(Nc3ccc(NC(=O)c4ccccc4)cc3)c2cc1OC,105,111
Oc1c2ccccc2c2c3c(cccc13)N=N2,84,87
COc1cc2nccc(Oc3ccc(NC(=S)NC(=O)c4ccccc4C)cc3)c2cc1OC,98,87
N#C/C(=C(\N)Sc1ccc(N)cc1)c1ccccc1C(F)(F)F,97,86
O=c1c(-c2ccc(F)cc2)c(-c2ccncc2)[nH]n1-c1ccc(Cl)cc1,101,99
Nc1ncnc2[nH]nc(Nc3ccc(F)cc3)c12,103,97
CNc1cc2c(Nc3cccc(Br)c3)ncnc2cn1,109,95
Cc1cncc2cccc(S(=O)(=O)N3CCCN(C(=O)CN)C[C@H]3C)c12,98,84
Cn1sc(=O)n(Cc2ccccc2)c1=O,88,88
Cc1ccc(NC2=CC(=O)c3sc(C)nc3C2=O)cc1,93,96

SMILES,residual activity [1] [%],residual activity [2] [%]
O=c1cc(N2CCOCC2)oc2c1ccc1ccccc12,103,96
c1ccc2c(-c3ccncc3)c[nH]c2c1,98,87
NCCNc1ncc(C(N)=O)c(Nc2cccc(C(F)(F)F)c2)n1,105,100
COc1cc2ncnc(Nc3ccc(O)c(Br)c3)c2cc1OC,89,85
O=c1c2ccccc2[nH]c(=S)n1CCN1CCC(=C(c2ccc(F)cc2)c2ccc(F)cc2)CC1,101,91
Nc1ccc2ncnc(NCCc3ccc(Oc4ccccc4)cc3)c2c1,104,105
Cc1cc2ncc(-c3ccccc3)nc2cc1C,106,95
CC[n+]1c(/C=C/N(C)c2ccccc2)n(-c2ccccc2)c2ccc(-c3nc4ccccc4s3)cc21,108,101
Cn1nc2c3c(cccc31)C(=O)c1ccccc1-2,102,93
COc1cc2ncnc(Nc3ccc(Oc4ccccc4)cc3)c2cc1OC,90,93
CC(=O)c1ccc(N2CCOCC2)cc1O,105,95
c1ccc(-c2n[nH]cc2-c2ccnc3ccccc23)nc1,103,96
O=C(Nc1cccc(Nc2cc(Nc3cccc(C(F)(F)F)c3)ncn2)c1)C1CC1,102,98
CN(C)c1ccc(/C=C2\C(=O)Nc3ccccc32)cc1,91,97
Nc1n[nH]c2nc3ccccc3nc12,98,93
CCOc1cc2ncnc(Nc3cccc(Br)c3)c2cc1OCC,97,100
Oc1ccc(Nc2nc(-c3ccc(Cl)cc3)cs2)cc1,102,103
Cc1nc(-c2ccccc2)c(-c2ccncc2)o1,104,103
CO[C@H]1[C@@H](OC)C[C@H](C)[C@@H](OC)C2=CC(=O)C=C(NC(=O)/C(C)=C/C=C/[C@H](OC)[C@@H](OC(N)=O)/C(C)=C/[C@@H]1C)C2=O,70,97
Nc1n[nH]c2nnc(-c3c(-c4ccccc4)nn4ccccc34)cc12,93,87

SMILES,residual activity [1] [%],residual activity [2] [%]
CC#CC(=O)Nc1cc2c(Nc3ccc(F)c(Cl)c3)ncnc2cn1,100,95
CN(C)CCCn1cc(C2=C(c3c[nH]c4ccccc34)C(=O)NC2=O)c2ccccc21,61,87
O=C1NC(=O)c2c1c1c3ccccc3[nH]c1c1[nH]c3cc(Br)ccc3c21,102,102
COc1ccc(C(=O)Nc2sc3c(c2C(N)=O)CCCC3)cc1OC,91,90
O=C(O)/C=C/c1cc(Br)c(Br)c(Br)c1Br,–,99
CO[C@H]1C[C@@H]2CC[C@@H](C)[C@@](O)(O2)C(=O)C(=O)N2CCCC[C@H]2C(=O)O[C@H]([C@H](C)C[C@@H]2CC[C@@H](O)[C@H](OC)C2)CC(=O)[C@H](C)/C=C(\C)[C@@H](O)[C@@H](OC)C(=O)[C@H](C)C[C@H](C)/C=C/C=C/C=C/1C,95,89
CC(C)(C)c1nc2c3ccc(F)cc3c3c(=O)[nH]ccc3c2[nH]1,72,59
NC(=O)c1cccc(-c2cc(Nc3ccc(OC(F)(F)F)cc3)ncn2)c1,–,94
CCN(CC)CCCCN1c2ccccc2Oc2ccc(Cl)cc21,107,102
CCN(CC)C(=O)c1ccc(Nc2nc(OCC3CCCCC3)c3nc[nH]c3n2)cc1,–,97
COc1ccc(Cl)cc1NC(=O)Nc1cc(C)nc2ccccc12,–,98
N#CC(C#N)=C(N)/C(C#N)=C/c1ccc(O)cc1,–,94
COc1cccc(-c2cc(=O)c3ccccc3o2)c1N,100,99
O=C(c1ccccc1)c1ccc(N2CCOCC2)cc1O,–,96
O=C1NC(=O)C(c2c[nH]c3ccccc23)=C1c1c[nH]c2ccccc12,–,98
CCN1/C(=C/C(C)=O)Sc2ccc(OC)cc21,–,100
NC(=O)c1ccc(-c2nc(-c3ccc4c(c3)OCCO4)c(-c3ccccn3)[nH]2)cc1,–,95
O=C1Nc2ccc(Br)cc2/C1=C\c1cc2c([nH]1)CCCC2,104,102
Nc1ncnc2c1cnn2-c1ccccc1,–,93
